Holding throughout (assay): NCI-60 one-dose screen, 48 h (100 = growth as untreated, 0 = no growth, -100 = all killed)
The subject of one experiment is T-47D breast. The conditions noted are these: 10 µM unless noted.
Another experiment deals with BT-549 breast. The conditions noted are these: 10 µM unless noted.
Another experiment relates to MDA-MB-435 melanoma. Particulars: 10 µM unless noted.
In the next experiment the test system is SW-620 colon. The conditions noted are these: 10 µM unless noted.
For another experiment, the system named is MCF7 breast. Particulars: 10 µM unless noted.
The test system of the next experiment is HCT-116 colon. Particulars: 10 µM unless noted.
In a further experiment the test system is HCC-2998 colon. The conditions noted are these: 10 µM.
The test system of a further experiment is KM12 colon. Particulars: 10 µM unless noted.

15 compounds from PubChem BioAssay (NCI) can be followed below.

SMILES strings stand for the structures. This is part of a sample that, as a whole, favours compounds with a hit. Of some 83,000 tested, about 20% had one in any assay.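 Assay: single dose, 48 h. Readout: percent growth (0 = no net growth; negative = cell death). Active: <10.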 Values without a mark were called inactive. The source made the active and inactive calls.

In the case of `N#Cc1c(-c2ccc(C(F)(F)F)cc2)cc(NCC2CCS(=O)(=O)CC2)n2c1nc1ccccc12`, the growth is 64.3% with T-47D breast; 64.9% in the experiment with BT-549 breast; 92.8% with MDA-MB-435 melanoma; 93.3% in the experiment with SW-620 colon; 85.6% in the experiment on MCF7 breast; 74.9% in the experiment on HCT-116 colon. Moreover, the growth in the experiment on HCC-2998 colon is 91.9%; in the experiment on KM12 colon, 98.4%.
Consider `COc1ccc(-c2ccc3c(N4CCOC[C@@H]4C)nc(N4CCOC[C@@H]4C)nc3n2)cc1CO`, for which the growth was -35% (active) in the experiment on T-47D breast; -6.65% (active) with BT-549 breast; -14.1% (active) in the experiment on MDA-MB-435 melanoma; 8.32% (active) in the experiment with SW-620 colon; 5.12% (active) in the experiment with MCF7 breast; 21.9% in the experiment with HCT-116 colon. The growth in the experiment on HCC-2998 colon was 10.3%; with KM12 colon it was 13.1%.
In the case of `COc1cnc2c(c1)C(=O)c1c-2n(CCCN2CCC(N)CC2)c(=O)c2cc([N+](=O)[O-])ccc12`, the growth in the experiment on T-47D breast is 46.6%; in the experiment with BT-549 breast, 76.7%; in the experiment with MDA-MB-435 melanoma, 85.9%; with SW-620 colon, 37.2%; with MCF7 breast, 25.3%; with HCT-116 colon, 36.4%. Besides, the growth with HCC-2998 colon was 69.3%; in the experiment on KM12 colon, 44.6%.
For `CNC(=O)c1cc(Oc2ccc(NC(=O)Nc3ccc(Cl)c(C(F)(F)F)c3)c(F)c2)ccn1`, the growth was -34.5% (active) with T-47D breast; -31.3% (active) in the experiment on BT-549 breast; -57% (active) with MDA-MB-435 melanoma; -8.01% (active) in the experiment with SW-620 colon; -26.6% (active) in the experiment with MCF7 breast; -37.3% (active) with HCT-116 colon. For the same compound, the growth was -80.8% (active) in the experiment with HCC-2998 colon and -32.3% (active) with KM12 colon.
Regarding `CCNC(=O)C#Cc1ccc2c(C(=Nc3ccc(CN(C)C)cc3)c3ccccc3)c(O)[nH]c2c1`, the growth is 62.3% in the experiment on T-47D breast; 52.8% in the experiment with BT-549 breast; 14.7% with MDA-MB-435 melanoma; 0.412% (active) with SW-620 colon; 33.1% with MCF7 breast; -16.2% (active) in the experiment with HCT-116 colon. The growth in the experiment on HCC-2998 colon was -17.3% (active); in the experiment on KM12 colon, 6.13% (active).
Turning to `COc1cc2cc(NCc3ccc(F)cc3)nc(C)c2cc1OC`, the growth in the experiment on T-47D breast was 53.2%; in the experiment with BT-549 breast, 29%; with MDA-MB-435 melanoma, 24.6%; in the experiment on SW-620 colon, 21.8%; with MCF7 breast it was 68.6%; with HCT-116 colon, 9.34% (active). Further, the growth with HCC-2998 colon and in the experiment on KM12 colon was 42.3% each time.
In the case of `COc1ncc(-c2ccc3nccc(-c4ccnnc4)c3c2)cc1NS(=O)(=O)c1ccc(F)cc1F`, the growth in the experiment on T-47D breast is -25.3% (active); with BT-549 breast, -31.7% (active); in the experiment on MDA-MB-435 melanoma, -78% (active); in the experiment on SW-620 colon, -30.9% (active); in the experiment with MCF7 breast, 8.48% (active); in the experiment with HCT-116 colon, -48.7% (active). Besides, the growth in the experiment with HCC-2998 colon is -78.4% (active); with KM12 colon, -60.5% (active).
Regarding `Cc1cc(Nc2ncc(Cl)c(Nc3ccccc3S(=O)(=O)C(C)C)n2)c(OC(C)C)cc1C1CCNCC1`, the growth in the experiment on T-47D breast was -77.7% (active); in the experiment on BT-549 breast, -78.4% (active); in the experiment with MDA-MB-435 melanoma it was -100% (active); in the experiment on SW-620 colon it was -92.7% (active); in the experiment on MCF7 breast it was -73.7% (active); in the experiment on HCT-116 colon, -97.5% (active). The growth in the experiment with HCC-2998 colon was -93% (active); with KM12 colon, -95.8% (active).
With `CCN(CC)CCNC(=O)c1c(C)[nH]c(/C=C2\C(=O)Nc3ccc(F)cc32)c1C`, the growth is 80.4% in the experiment on T-47D breast; 20.2% with BT-549 breast; 3.92% (active) in the experiment on MDA-MB-435 melanoma; -2.88% (active) with SW-620 colon; 7.17% (active) in the experiment on MCF7 breast; -59.4% (active) in the experiment with HCT-116 colon. Further, the growth in the experiment with HCC-2998 colon is 1.98% (active); with KM12 colon it was 4.04% (active).
For `CC(C)(C)C(=O)OCOP(=O)(OCOC(=O)C(C)(C)C)C1CCCN(OC(=O)c2ccccc2)C1=O` (stereo not given), the growth in the experiment on T-47D breast was 13.8%; in the experiment on BT-549 breast it was 7.84% (active); in the experiment with MDA-MB-435 melanoma it was 45.2%; in the experiment on SW-620 colon, 45.1%; in the experiment with MCF7 breast, 0.983% (active); with HCT-116 colon it was 13%. The growth with HCC-2998 colon was 25.2%; in the experiment with KM12 colon, 5.57% (active).
`CO[C@H]1C[C@@H]2CC[C@@H](C)[C@@](O)(O2)C(=O)C(=O)N2CCCC[C@H]2C(=O)O[C@H]([C@H](C)C[C@@H]2CC[C@@H](OC(=O)C(C)(CO)CO)[C@H](OC)C2)CC(=O)[C@H](C)/C=C(\C)[C@@H](O)[C@@H](OC)C(=O)[C@H](C)C[C@H](C)\C=C/C=C/C=C/1C`: the growth is -6.15% (active) in the experiment with T-47D breast; 0.892% (active) with BT-549 breast; 33.1% with MDA-MB-435 melanoma; 42.7% in the experiment with SW-620 colon; 5.53% (active) in the experiment with MCF7 breast; 23.8% in the experiment with HCT-116 colon. The growth was 41.6% with HCC-2998 colon and 34.1% in the experiment on KM12 colon.
As for `Nc1ncnc2c1c(-c1cccc(OCc3ccccc3)c1)cn2C1CC(CN2CCC2)C1` (stereo not given), the growth in the experiment with T-47D breast is -38.2% (active); in the experiment with BT-549 breast, 33%; in the experiment with MDA-MB-435 melanoma, -43.6% (active); in the experiment with SW-620 colon it was 3.94% (active); with MCF7 breast, -22% (active); in the experiment on HCT-116 colon, 9.54% (active). Moreover, the growth was 17% in the experiment with HCC-2998 colon and 6.66% (active) with KM12 colon.
Take `C[C@@H](Nc1cc(F)cc(F)c1)c1cc(C(=O)N(C)C)cc2c(=O)cc(N3CCOCC3)oc12`: the growth in the experiment on T-47D breast is -12.4% (active); in the experiment with BT-549 breast, 34.2%; in the experiment on MDA-MB-435 melanoma, 64.8%; in the experiment with SW-620 colon, 60.5%; in the experiment on MCF7 breast, 25.2%; with HCT-116 colon, 55.8%. Moreover, the growth in the experiment with HCC-2998 colon is 55.3%; with KM12 colon it was 66.5%.
On to `Cn1cnc2c(F)c(Nc3ccc(Br)cc3F)c(C(=O)NOCCO)cc21`, for which the growth in the experiment with T-47D breast was 81.9%; in the experiment on BT-549 breast, 81.7%; in the experiment with MDA-MB-435 melanoma it was 32.5%; in the experiment on SW-620 colon it was 21%; with MCF7 breast, 87.3%; with HCT-116 colon it was 19%. The growth was 0.38% (active) with HCC-2998 colon and 27.5% with KM12 colon.
Take `COC(=O)[C@]12CC[C@@H](C)[C@H](C)[C@@H]1C1=CC[C@@H]3[C@@]4(C)C[C@@H](OC(=O)/C=C/c5ccccc5)[C@H](O)[C@@](C)(CO)[C@@H]4[C@H](O)C[C@@]3(C)[C@]1(C)CC2`: the growth in the experiment with T-47D breast was 13.2%; in the experiment with BT-549 breast, 34.4%; in the experiment on MDA-MB-435 melanoma it was 11.5%; with SW-620 colon it was -58.6% (active); in the experiment with MCF7 breast, 14.3%; in the experiment with HCT-116 colon, -56.4% (active). Moreover, the results for the growth with HCC-2998 colon and in the experiment on KM12 colon were -41.8% (active) and -2.35% (active), respectively.
